In the supplement of paper PMC10723795:
± gives the standard deviation of the averaged measurements.

What follows are compounds tested on BJ5TA (assay: nucleolar normality score relative to DMSO (fraction of DMSO control); RPE1 is a non-cancer human cell line; higher = more normal nucleoli (less nucleolar stress)).
Protocol: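 Selected screen hits were validated in hTERT lines (BJ5TA, CHON-002, RPE1) and cancer lines (DLD1, HCT116). Cells were immunostained for nucleolin and UBF and the nucleolar normality score was measured per field of view, with 4 fields per drug. Scores are normalized to each cell line's own DMSO control. Dose and time are not stated for this panel.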
For `CC[C@@]1(O)C(=O)OCc2c1cc1n(c2=O)Cc2cc3ccccc3nc2-1` [Camptothecin], the nucleolar normality score was 0.473 ± 0.03.
